# Compounds with a hit are over-represented: about 4.1% of the library has one in this group of screens.
# 697 NFkB inh: lowers PMA/ionomycin-induced NF-kB signal in 697 B cells. hit rate 0.33% among 330,000. inhibition, % at 4 µM. 697 B-cell NF-kB luciferase reporter, 16 h; in the data active = inhibition above about 35%
# aSyn UTR inh: 5' untranslated region of α-synuclein, MLPCN primary screen; hit rate 0.82% among 300,000; inhibition, % (tested at 7.5 µM); AID 1813; alpha-synuclein 5'UTR reporter, inhibitor activity; in the data active = inhibition above about 60%;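 note: H4 neuroglioblastoma cells stably carrying SNCA 5'UTR luciferase fusion; 0% = DMSO wells and 100% = positive control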
# Jurkat NFkB inh: lowers PMA/ionomycin-induced NF-kB signal in Jurkat cells. PMA/ionomycin-induced NF-kB luciferase reporter, luminescence. inhibition, % at 4 µM. hit rate 0.53% among 330,000. AID 435003; in the data active = inhibition above about 50%
# Mdm2 MdmX PPI: inhibitors of human Mdm2/MdmX interaction. O15151+Q00987. SaOS-2 split-luciferase Mdm2/MdmX complementation, luminescence. inhibition, % at 8 µM. hit rate 3% among 330,000;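 active = inhibition of at least 50% at 8 µM in the primary screen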
# Target sequence (O15151 whole entry, looked up): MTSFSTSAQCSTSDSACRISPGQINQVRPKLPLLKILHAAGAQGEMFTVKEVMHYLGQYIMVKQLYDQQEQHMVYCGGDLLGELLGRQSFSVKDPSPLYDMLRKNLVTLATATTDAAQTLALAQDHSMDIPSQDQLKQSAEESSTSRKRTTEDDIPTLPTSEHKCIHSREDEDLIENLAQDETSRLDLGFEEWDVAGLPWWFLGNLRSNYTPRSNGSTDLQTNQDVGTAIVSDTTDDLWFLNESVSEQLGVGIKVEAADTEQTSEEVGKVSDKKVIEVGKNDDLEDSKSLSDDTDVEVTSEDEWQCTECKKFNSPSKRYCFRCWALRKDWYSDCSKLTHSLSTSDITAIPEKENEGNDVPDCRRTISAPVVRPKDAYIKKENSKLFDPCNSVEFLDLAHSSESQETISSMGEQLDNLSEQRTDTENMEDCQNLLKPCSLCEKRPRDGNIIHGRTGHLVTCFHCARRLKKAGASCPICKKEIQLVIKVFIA
# Target sequence (Q00987 whole entry, looked up): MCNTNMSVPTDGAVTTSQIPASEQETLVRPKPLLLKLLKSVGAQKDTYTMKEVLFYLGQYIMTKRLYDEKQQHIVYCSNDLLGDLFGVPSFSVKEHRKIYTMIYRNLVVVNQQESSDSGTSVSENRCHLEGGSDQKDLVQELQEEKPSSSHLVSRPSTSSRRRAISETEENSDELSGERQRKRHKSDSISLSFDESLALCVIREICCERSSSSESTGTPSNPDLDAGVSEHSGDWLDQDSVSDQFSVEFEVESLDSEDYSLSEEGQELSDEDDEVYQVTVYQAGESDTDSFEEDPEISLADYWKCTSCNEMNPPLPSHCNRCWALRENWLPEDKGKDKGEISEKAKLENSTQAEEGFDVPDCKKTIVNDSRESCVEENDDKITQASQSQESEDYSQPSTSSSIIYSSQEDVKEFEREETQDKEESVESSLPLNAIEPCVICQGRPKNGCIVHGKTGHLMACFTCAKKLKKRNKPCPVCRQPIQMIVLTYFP
# KLF5 inh: kruppel-like factor 5 inhibition; DLD-1 KLF5 promoter-luciferase reporter, luminescence; inhibition, % at 5 µM; hit rate 0.23% among 290,000; AID 1700;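 active = inhibition above a per-plate limit of that plate's mean compound inhibition plus 3 SD, cut at about 60% in these data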;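 note: 0% = DMSO wells and 100% = LY294002 at 200 µM; higher means less KLF5 promoter-driven luciferase light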
# Gli-Sufu block: blocks Gli-Sufu signaling in a luciferase reporter; Sufu-KO-LIGHT fibroblasts, Gli luciferase reporter luminescence; inhibition, % at 5 µM; hit rate 0.74% among 340,000;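 active = inhibition above about 55%, limit read from the data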;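 note: 0% = DMSO-treated cells and 100% = wells with medium but no cells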
# Mdm2-MdmX conf: confirmation of human Mdm2/MdmX interaction inhibitors; Mdm2-MdmX binding, luminescent assay; shares compounds with Mdm2 MdmX PPI; hit rate 55% among 10,000; inhibition, % at 8 µM; AID 489028; in the data active = inhibition above about 40%
# FLuc counter: inhibits full-length luciferase, flagging false Mdm2/MdmX hits | hit rate 77% among 6,200 | shares compounds with Mdm2 MdmX PPI | SaOS-2 full-length luciferase counterscreen, luminescence | AID 504607 | inhibition, % at 8 µM;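 active = mean inhibition at 8 µM reaching about 37%, which flags the compound as non-specific, limit read from the data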;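 note: p53-null SaOS-2 cells with luciferase driven by a doxycycline-inducible promoter; compound on cells about two nights before reading with doxycycline added after day one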
# * marks the source's active call; other numbers are inactive results; . = no result shown.
SMILES,697 NFkB inh,aSyn UTR inh,Jurkat NFkB inh,Mdm2 MdmX PPI,KLF5 inh,Gli-Sufu block,Mdm2-MdmX conf,FLuc counter
Cc1ccccc1NC(=O)C1CCCN(C(=O)Nc2ccc(F)cc2)C1 (stereo not given),8.8,5.4,18.8,4.8,-7.5,15.2,.,.
O=C(C[C@@H]1C/C=C\C[C@@H](Cc2ccc(F)cc2)C(=O)OC[C@@H](Cc2ccccc2)NC1=O)N[C@H](CO)Cc1ccccc1,0.5,.,-9.9,80.1*,.,-24.7,66.5*,40.6*
O=C(Cn1cnc2ccccc2c1=O)c1ccc(Cl)cc1,.,-90.3,.,.,-100.7,-63.6,.,.
COc1ccc(CN(CCN)C2CC(C)N(C)CC2C)cc1 (stereo not given),9.7,-17.0,-11.3,20.9,-11.7,-5.1,.,.
Nc1ccccc1-n1cccc1,-6.8,6.0,-7.2,9.7,-16.9,10.1,.,.
COc1ccc(-c2cc(-c3ccccc3)c(C#N)c(SCC(=O)O)n2)cc1,-19.5,5.5,-24.1,0.6,.,10.3,.,.
O=C(CN1C(=O)S/C(=C\c2ccccn2)C1=O)Nc1ccccc1,13.9,.,2.9,15.9,-14.0,-5.5,.,.
C/C(N=Nc1nc2ccccc2s1)=N\Nc1ccccc1O,1.4,-0.8,0.9,55.9*,5.2,21.3,58.0*,26.2
Cc1cc(Nc2ccc(C)c(C)c2)c2ccccc2n1,-44.2,22.3,10.6,32.9,-18.9,17.8,.,.
Cc1ccc(NC(=O)c2cc3c(=O)oc4ccc(C)cc4c3s2)nc1,21.2,0.1,12.6,75.2*,-24.8,.,11.5,.
O=c1[nH]c(CN2CCN(c3ccccc3O)CC2)nc2scc(-c3ccccc3Cl)c12,-59.9,26.9,16.2,-5.9,7.0,7.8,.,.
O=C(NC(NCC1CCCO1)C(Cl)(Cl)Cl)c1cccc2ccccc12 (stereo not given),-22.7,11.5,-6.0,54.5*,1.1,-0.4,29.4,.
O=C(CN1CCCC1)Nc1ccc(Oc2ccc(NC(=O)CN3CCCC3)cc2)cc1,5.9,-40.4,-23.9,56.3*,-54.6,9.9,52.9*,58.0*
CC(=O)c1c(C)[nH]c(C(=O)Nc2cc(C)cc(C)c2)c1C,13.7,-77.6,-5.7,4.9,-30.9,17.5,.,.
COc1ccc2ncn(-c3ccccc3)c2c1,-8.9,-16.1,-13.2,62.7*,-7.4,-18.6,49.8*,41.8*
CCCc1cc(=O)oc2cc(C)cc(OCC(=O)Nc3cccnc3)c12,7.4,-2.3,-0.4,16.9,-11.9,-18.5,.,.
O=C(Nc1cc(C(=O)N2CCN(c3ccccc3O)CC2)ccc1Cl)c1cccs1,5.9,14.8,-7.3,18.6,.,-4.9,.,.
CCn1c(SCC(=O)Nc2nc(-c3ccccc3)cs2)nc2c1c(=O)n(C)c(=O)n2C,-21.3,22.0,-0.3,63.9*,4.8,-2.1,8.2,.
Cc1sc2ncnc(Sc3nnnn3-c3ccccc3)c2c1C,-32.0,-33.4,2.4,87.8*,-20.4,13.3,47.7*,6.5
CSc1nc2nccc(/C=C\c3ccccc3)n2n1,4.5,-88.9,-10.3,75.2*,-25.6,9.0,66.2*,23.7
CCCOCC(O)CCc1n[nH]c(=S)n1-c1ccccc1 (stereo not given),-1.5,2.4,-29.0,-10.9,-8.6,1.1,.,.
COc1ccc(Cl)cc1NC(=O)c1[nH]c(C)c(C(C)=O)c1C,1.0,4.1,-1.4,14.3,-12.5,19.8,.,.
C=CCc1cccc(/C=N/NC(=O)C(C)Nc2cccc(C)c2)c1O (stereo not given),5.0,29.5,6.8,70.5*,7.6,6.5,55.6*,34.9
CCc1ccc2[nH]c(=O)c(CN(CCCN3CCOCC3)C(=O)Nc3cccc(Cl)c3)cc2c1,15.6,-5.3,11.9,50.1*,15.5,3.6,34.3,.
CC1(C)C(=O)Nc2ccccc2N1C(=O)COC(=O)COc1ccc(C#N)cc1,-18.8,12.4,-0.7,8.4,13.7,12.1,.,.
